The record followed here is publication PMC7862700, “An all-to-all approach to the identification of sequence-specific readers for epigenetic DNA modifications on cytosine”.

What all share (assay): DAPPL (digital affinity profiling via proximity ligation, sequencing); 10 mM Tris-HCl pH 7.5, 50 mM NaCl, 1 mM DTT, 4% glycerol, room temperature, 30 min; GST-TFs on glutathione beads, 16-mer random dsDNA library, 0.1% formaldehyde crosslink after washing; high values mean tight binding
One test addresses T1, FLI1 (Homo sapiens, UniProt Q01543 1-452).
T1 sequence: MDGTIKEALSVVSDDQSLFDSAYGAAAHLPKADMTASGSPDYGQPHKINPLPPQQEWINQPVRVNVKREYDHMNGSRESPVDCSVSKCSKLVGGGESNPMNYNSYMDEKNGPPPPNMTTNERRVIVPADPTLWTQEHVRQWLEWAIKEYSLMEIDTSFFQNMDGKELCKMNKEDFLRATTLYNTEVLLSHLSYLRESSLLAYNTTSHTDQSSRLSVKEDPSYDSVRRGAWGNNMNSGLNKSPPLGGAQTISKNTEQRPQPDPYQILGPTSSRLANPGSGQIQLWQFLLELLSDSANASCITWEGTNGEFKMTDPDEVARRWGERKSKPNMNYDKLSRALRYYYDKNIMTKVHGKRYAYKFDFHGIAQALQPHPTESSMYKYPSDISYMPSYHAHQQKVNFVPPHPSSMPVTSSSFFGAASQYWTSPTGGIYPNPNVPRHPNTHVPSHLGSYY
The conditions noted are these: protein: recombinant; tags: N-terminal GST; dsDNA, one strand shown. The method in brief: (§1)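 In yeast, human transcription factors were expressed with a GST fusion, then pulled down on glutathione beads and given DNA barcodes. Pooled with a tag-only sample, they were exposed to 200 nmole of a 16-mer random double-stranded DNA library (Tris/NaCl/DTT/glycerol buffer, room temperature, 30 min), washed, crosslinked with 0.1% formaldehyde, proximity-ligated using BsaI/T4 ligase for 1 h at 37 °C, PCR-amplified and read on an Illumina NextSeq500. Each hexamer's frequency of reads for a factor, divided by the matching frequency for the tag-only sample, gives the binding signal.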

The target in the next test is T2, ELK1 (Homo sapiens, UniProt P19419 1-428).
T2 sequence: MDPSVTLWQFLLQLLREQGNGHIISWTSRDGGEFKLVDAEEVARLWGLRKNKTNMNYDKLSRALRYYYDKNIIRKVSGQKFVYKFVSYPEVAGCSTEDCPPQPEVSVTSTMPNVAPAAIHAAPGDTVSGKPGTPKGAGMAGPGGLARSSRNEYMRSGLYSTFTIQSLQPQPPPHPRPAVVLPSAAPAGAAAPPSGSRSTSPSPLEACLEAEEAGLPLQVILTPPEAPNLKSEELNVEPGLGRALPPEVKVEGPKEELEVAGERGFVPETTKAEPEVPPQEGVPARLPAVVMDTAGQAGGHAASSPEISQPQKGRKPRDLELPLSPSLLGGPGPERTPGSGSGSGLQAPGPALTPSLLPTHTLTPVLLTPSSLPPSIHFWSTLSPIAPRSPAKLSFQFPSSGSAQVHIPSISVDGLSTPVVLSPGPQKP
Particulars: protein: recombinant; tags: N-terminal GST; dsDNA, one strand shown. The method in brief:
as §1

Another test addresses T3, GABPA (Homo sapiens, UniProt Q06546 1-454).
T3 sequence: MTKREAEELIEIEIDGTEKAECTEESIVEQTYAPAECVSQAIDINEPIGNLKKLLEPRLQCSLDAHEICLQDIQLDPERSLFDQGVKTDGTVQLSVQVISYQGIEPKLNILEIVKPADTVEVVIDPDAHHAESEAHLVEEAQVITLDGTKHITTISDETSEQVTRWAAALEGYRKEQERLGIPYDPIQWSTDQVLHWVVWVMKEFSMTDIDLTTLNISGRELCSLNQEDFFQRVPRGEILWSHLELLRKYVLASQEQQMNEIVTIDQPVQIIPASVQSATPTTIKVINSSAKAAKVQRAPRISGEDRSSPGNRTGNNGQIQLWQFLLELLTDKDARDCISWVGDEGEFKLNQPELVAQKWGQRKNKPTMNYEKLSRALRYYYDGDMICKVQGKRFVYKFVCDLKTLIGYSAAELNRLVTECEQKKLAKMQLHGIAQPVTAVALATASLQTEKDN
The conditions noted are these: protein: recombinant; tags: N-terminal GST; dsDNA, one strand shown. The method in brief: as §1

The next test has as its target T4, ERG (Homo sapiens, UniProt P11308 1-479).
T4 sequence: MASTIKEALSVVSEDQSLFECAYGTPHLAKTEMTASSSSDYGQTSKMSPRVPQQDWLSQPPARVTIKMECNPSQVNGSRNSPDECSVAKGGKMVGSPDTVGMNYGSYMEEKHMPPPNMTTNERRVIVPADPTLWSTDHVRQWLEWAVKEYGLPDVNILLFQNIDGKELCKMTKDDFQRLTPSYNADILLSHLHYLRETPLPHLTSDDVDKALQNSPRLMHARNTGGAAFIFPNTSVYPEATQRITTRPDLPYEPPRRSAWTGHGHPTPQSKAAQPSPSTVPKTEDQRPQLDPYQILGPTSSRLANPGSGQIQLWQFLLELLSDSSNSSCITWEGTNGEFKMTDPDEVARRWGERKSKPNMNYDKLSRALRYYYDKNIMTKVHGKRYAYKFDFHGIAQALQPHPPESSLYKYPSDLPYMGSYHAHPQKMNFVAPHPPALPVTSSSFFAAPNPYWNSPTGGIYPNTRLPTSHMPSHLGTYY
Particulars: protein: recombinant; tags: N-terminal GST; dsDNA, one strand shown. The method in brief:
as §1

In another test the target is ELF1 (Homo sapiens, UniProt P32519 1-619). Particulars: protein: recombinant; tags: N-terminal GST; dsDNA, one strand shown. A digest of the protocol:
as §1

In another test the target is T5, EHF (Homo sapiens, UniProt Q9NZC4 1-300).
T5 sequence: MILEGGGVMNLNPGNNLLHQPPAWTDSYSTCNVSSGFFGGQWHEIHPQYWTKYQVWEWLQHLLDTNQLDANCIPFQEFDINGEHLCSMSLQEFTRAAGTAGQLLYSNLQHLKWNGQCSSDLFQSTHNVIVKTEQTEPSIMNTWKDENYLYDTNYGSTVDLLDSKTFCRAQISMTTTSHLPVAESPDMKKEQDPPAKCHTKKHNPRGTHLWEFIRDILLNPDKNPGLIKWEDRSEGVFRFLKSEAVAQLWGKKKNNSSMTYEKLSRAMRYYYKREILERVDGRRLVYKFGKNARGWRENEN
The conditions noted are these: protein: recombinant; tags: N-terminal GST; dsDNA, one strand shown. A digest of the protocol: as §1

A further test deals with SPI1 (Homo sapiens, UniProt P17947 1-270). The conditions noted are these: protein: recombinant; tags: N-terminal GST; dsDNA, one strand shown. A digest of the protocol:
as §1

The next test has as its target SPIB (Homo sapiens, UniProt Q01892 1-262). The conditions noted are these: protein: recombinant; tags: N-terminal GST; dsDNA, one strand shown. A digest of the protocol:
as §1

For a further test, the target named is T6, ELK3 (Homo sapiens, UniProt P41970 1-407).
T6 sequence: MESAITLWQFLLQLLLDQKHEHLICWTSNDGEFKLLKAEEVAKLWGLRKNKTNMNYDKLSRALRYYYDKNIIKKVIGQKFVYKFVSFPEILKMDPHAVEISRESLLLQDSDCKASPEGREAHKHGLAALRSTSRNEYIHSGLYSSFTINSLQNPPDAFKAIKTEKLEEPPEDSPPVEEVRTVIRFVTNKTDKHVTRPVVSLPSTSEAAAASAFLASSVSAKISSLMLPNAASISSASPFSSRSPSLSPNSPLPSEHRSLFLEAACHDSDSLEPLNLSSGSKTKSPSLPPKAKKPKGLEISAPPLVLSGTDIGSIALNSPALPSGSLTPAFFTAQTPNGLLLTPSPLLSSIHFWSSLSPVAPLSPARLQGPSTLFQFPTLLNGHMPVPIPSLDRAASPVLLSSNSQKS
Particulars: protein: recombinant; tags: N-terminal GST; dsDNA, one strand shown. A digest of the protocol: as §1

The target in the next test is T7, FEV (Homo sapiens, UniProt Q99581 1-238).
T7 sequence: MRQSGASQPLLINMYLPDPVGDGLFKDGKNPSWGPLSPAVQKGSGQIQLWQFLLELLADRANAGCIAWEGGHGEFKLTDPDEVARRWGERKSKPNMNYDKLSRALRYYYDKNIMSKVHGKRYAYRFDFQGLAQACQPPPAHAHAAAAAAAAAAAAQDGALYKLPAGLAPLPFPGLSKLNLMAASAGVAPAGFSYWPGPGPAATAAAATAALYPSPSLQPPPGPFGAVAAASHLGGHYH
Particulars: protein: recombinant; tags: N-terminal GST; dsDNA, one strand shown. The method in brief:
as §1

Another test has as its target ETV5 (Homo sapiens, UniProt P41161 1-510). Particulars: protein: recombinant; tags: N-terminal GST; dsDNA, one strand shown. A digest of the protocol: as §1
In a further test the target is HSF1 (Homo sapiens, UniProt Q00613 1-529). The conditions noted are these: protein: recombinant; tags: N-terminal GST; chain copies: 3; dsDNA, one strand shown. A digest of the protocol: as §1
HSF1, sequence (Q00613 whole entry): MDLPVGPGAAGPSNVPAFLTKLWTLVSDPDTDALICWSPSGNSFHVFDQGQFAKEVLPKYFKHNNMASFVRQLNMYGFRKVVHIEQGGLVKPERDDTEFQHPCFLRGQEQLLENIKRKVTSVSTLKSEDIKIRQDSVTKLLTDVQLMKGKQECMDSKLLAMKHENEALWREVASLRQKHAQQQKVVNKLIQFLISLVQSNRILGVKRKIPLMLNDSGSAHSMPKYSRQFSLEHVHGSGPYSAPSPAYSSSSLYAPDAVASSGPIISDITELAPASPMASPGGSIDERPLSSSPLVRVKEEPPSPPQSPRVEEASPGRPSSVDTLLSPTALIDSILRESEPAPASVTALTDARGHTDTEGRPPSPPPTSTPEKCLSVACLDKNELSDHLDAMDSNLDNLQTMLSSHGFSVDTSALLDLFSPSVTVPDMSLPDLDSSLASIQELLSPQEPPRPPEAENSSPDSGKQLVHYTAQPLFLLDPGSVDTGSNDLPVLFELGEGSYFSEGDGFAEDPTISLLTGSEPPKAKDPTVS
In another test the target is T8, SPIC (Homo sapiens, UniProt Q8N5J4 1-248).
T8 sequence: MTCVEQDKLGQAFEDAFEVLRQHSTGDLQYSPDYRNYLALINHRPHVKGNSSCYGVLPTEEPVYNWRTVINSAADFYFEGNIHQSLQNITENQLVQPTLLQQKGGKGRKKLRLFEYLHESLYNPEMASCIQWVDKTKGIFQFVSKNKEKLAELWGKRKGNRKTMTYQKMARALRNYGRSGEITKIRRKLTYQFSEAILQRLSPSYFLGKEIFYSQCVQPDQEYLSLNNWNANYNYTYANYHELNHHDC
Particulars: protein: recombinant; tags: N-terminal GST; dsDNA, one strand shown. The method in brief:
as §1

Another test addresses ELF4 (Homo sapiens, UniProt Q99607 1-663). The conditions noted are these: protein: recombinant; tags: N-terminal GST; dsDNA, one strand shown. The method in brief:
as §1

The next test deals with T9, ELK4 (Homo sapiens, UniProt P28324-2 1-405).
T9 sequence: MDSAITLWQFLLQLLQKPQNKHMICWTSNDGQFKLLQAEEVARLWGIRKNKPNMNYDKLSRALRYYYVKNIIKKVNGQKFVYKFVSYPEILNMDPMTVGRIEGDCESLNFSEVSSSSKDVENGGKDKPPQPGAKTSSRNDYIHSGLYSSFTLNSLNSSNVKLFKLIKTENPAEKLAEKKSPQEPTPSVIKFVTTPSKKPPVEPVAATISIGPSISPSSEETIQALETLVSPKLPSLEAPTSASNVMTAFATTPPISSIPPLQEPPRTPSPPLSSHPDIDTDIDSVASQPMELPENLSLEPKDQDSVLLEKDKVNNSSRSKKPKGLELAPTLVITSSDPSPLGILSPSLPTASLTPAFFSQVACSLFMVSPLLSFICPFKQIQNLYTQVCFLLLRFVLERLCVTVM
Particulars: protein: recombinant; tags: N-terminal GST; dsDNA, one strand shown. A digest of the protocol: as §1

The target in another test is T10, ETV2 (Homo sapiens, UniProt O00321 1-342).
T10 sequence: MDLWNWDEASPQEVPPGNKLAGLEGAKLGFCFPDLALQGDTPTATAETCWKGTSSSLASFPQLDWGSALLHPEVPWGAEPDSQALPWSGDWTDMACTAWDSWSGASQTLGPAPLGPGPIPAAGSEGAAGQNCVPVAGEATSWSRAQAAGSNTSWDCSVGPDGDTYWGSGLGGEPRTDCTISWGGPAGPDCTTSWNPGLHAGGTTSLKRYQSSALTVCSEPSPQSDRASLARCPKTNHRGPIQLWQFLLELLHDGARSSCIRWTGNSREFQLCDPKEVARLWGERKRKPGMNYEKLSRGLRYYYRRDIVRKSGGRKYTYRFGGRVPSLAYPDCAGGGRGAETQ
Particulars: protein: recombinant; tags: N-terminal GST; dsDNA, one strand shown. The method in brief: as §1

The next test has as its target T11, ELF3 (Homo sapiens, UniProt P78545 1-371).
T11 sequence: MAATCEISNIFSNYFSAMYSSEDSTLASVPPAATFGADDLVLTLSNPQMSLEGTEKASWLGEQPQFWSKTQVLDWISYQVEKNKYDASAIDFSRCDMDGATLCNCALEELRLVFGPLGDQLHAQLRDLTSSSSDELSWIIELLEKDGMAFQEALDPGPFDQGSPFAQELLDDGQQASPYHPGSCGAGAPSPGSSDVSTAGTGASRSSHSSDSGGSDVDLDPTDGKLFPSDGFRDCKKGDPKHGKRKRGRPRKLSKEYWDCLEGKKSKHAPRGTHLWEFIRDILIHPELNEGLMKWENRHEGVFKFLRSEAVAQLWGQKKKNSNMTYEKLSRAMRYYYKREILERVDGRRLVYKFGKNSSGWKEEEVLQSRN
The conditions noted are these: protein: recombinant; tags: N-terminal GST; dsDNA, one strand shown. A digest of the protocol: as §1

A further test concerns the target CRX (Homo sapiens, UniProt O43186 1-299). Particulars: protein: recombinant; tags: N-terminal GST; dsDNA, one strand shown. A digest of the protocol: as §1
The target in the next test is ETV1 (Homo sapiens, UniProt P50549 1-477). Particulars: protein: recombinant; tags: N-terminal GST; dsDNA, one strand shown. A digest of the protocol: as §1
ETV1, sequence (P50549 whole entry): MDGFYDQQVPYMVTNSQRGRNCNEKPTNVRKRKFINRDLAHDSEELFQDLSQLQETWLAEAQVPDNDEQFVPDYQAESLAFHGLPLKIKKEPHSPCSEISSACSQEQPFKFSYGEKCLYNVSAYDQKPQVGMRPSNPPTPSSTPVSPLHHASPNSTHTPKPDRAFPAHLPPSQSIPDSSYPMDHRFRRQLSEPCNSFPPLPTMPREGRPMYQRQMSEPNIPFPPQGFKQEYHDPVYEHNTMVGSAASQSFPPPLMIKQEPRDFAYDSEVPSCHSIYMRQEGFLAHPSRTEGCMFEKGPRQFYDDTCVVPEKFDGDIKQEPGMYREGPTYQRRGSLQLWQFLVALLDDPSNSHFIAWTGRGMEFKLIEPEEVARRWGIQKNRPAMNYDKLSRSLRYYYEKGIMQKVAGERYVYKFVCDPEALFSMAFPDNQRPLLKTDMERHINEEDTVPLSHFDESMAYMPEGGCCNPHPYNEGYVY

ETV5, sequence (P41161 whole entry): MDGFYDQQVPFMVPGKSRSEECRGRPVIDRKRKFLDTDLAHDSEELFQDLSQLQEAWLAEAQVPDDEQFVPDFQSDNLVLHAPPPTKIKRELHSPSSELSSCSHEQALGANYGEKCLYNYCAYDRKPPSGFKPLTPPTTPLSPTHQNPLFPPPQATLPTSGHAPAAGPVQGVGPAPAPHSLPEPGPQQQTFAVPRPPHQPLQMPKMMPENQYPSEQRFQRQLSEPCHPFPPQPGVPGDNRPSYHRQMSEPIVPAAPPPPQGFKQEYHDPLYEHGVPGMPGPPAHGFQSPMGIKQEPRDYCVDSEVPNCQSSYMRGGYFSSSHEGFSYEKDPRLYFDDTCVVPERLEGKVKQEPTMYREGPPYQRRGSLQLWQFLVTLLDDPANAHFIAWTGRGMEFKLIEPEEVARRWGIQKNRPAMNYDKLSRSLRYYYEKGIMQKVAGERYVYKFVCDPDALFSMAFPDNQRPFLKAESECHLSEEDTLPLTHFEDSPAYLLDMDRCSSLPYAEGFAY
SPIB, sequence (Q01892 whole entry): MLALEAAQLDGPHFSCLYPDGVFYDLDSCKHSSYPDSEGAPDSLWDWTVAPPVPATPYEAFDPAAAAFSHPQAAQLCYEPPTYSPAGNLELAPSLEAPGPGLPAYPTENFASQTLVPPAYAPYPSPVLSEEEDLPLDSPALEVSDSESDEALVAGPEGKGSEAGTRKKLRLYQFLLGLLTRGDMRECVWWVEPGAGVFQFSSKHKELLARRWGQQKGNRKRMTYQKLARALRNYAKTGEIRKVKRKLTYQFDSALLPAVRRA
ELF4, sequence (Q99607 whole entry): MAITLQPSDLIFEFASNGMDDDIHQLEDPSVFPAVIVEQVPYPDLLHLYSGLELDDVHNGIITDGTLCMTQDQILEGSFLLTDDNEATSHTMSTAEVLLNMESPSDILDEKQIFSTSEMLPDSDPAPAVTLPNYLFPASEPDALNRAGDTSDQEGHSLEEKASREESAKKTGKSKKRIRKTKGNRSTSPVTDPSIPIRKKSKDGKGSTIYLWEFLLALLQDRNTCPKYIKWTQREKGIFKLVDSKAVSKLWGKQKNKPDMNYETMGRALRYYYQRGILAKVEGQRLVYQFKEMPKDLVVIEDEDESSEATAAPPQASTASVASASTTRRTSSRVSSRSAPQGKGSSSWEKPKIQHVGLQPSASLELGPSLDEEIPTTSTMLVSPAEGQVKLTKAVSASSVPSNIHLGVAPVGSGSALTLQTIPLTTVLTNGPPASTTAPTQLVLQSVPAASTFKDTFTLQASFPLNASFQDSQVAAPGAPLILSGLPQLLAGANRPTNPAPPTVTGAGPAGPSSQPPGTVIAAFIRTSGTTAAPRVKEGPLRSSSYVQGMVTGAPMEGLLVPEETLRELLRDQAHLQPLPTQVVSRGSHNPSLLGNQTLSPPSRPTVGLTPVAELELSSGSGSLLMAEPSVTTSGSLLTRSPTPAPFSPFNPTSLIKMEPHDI
CRX, sequence (O43186 whole entry): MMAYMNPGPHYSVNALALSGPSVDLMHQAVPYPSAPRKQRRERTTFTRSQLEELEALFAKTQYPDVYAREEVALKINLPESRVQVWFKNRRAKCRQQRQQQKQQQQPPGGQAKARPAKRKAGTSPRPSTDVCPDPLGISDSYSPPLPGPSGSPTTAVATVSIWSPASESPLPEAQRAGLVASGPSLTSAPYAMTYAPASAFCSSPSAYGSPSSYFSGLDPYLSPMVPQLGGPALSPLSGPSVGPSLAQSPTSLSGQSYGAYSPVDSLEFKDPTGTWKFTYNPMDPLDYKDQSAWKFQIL
ELF1, sequence (P32519 whole entry): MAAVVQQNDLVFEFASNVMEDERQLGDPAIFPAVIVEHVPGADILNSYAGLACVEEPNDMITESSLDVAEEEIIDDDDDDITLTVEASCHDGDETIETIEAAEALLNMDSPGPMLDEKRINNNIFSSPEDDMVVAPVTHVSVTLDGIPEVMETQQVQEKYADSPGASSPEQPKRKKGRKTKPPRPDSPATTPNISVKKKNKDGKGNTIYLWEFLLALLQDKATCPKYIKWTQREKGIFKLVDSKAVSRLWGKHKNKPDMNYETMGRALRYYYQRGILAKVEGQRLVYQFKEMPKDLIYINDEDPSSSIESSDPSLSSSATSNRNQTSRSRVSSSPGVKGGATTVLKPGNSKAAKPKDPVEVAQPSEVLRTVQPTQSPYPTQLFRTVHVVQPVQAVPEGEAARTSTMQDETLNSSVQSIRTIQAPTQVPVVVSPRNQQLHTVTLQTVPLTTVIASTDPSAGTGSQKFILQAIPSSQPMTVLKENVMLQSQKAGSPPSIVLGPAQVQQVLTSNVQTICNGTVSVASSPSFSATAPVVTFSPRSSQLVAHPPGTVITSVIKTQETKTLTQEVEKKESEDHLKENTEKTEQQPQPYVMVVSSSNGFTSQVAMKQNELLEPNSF

GCTGCT: the binding signal with FLI1 is 1.32 fold enrichment (6-mer frequency, TF over GST control); with ELK1, 1.24 fold enrichment (6-mer frequency, TF over GST control); with GABPA, 1.24 fold enrichment (6-mer frequency, TF over GST control); in the test with ERG it was 1.29 fold enrichment (6-mer frequency, TF over GST control); in the test with ELF1, 1.41 fold enrichment (6-mer frequency, TF over GST control); with EHF, 1.34 fold enrichment (6-mer frequency, TF over GST control). For the same sequence, the binding signal in the test with SPI1 was 1.19 fold enrichment (6-mer frequency, TF over GST control); with SPIB it was 1.29 fold enrichment (6-mer frequency, TF over GST control); with ELK3, 1.27 fold enrichment (6-mer frequency, TF over GST control); with FEV it was 1.27 fold enrichment (6-mer frequency, TF over GST control); with ETV5, 1.25 fold enrichment (6-mer frequency, TF over GST control); in the test with HSF1, 1.13 fold enrichment (6-mer frequency, TF over GST control). Further, the binding signal is 1.5 fold enrichment (6-mer frequency, TF over GST control) with SPIC; 1.29 fold enrichment (6-mer frequency, TF over GST control) in the test with ELF4; 1.36 fold enrichment (6-mer frequency, TF over GST control) with ELK4; 1.25 fold enrichment (6-mer frequency, TF over GST control) with ETV2; 1.37 fold enrichment (6-mer frequency, TF over GST control) with ELF3; 1.27 fold enrichment (6-mer frequency, TF over GST control) with CRX. For the same sequence, the binding signal in the test with ETV1 was 1.42 fold enrichment (6-mer frequency, TF over GST control).
